Rows were chosen to be rich in hits. Some 12% of all compounds tested hit in one or more screens of this group.
Lmaj promast: Leishmania major promastigote growth inhibition; Leishmania major promastigotes, resazurin fluorescence viability; inhibition, % at 10 µM; actives 9% (n = 200,000); AID 1063; in the data active = inhibition above about 50%;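 also: promastigotes grown with compound for 44 hours at 28 °C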
WT yeast gro inh: growth inhibition of WT yeast, mitochondrial fusion screen. mitochondrial fusion phenotypic screen, WT strain. inhibition, % at 10 µM. actives 2.1% (n = 190,000); in the data active = inhibition above about 58%; tested in S. cerevisiae
KCC2 mod: modulators of human KCC2 chloride dependent transport | Q9H2X9 | KCC2 cells, thallium flux FluoZin-2 fluorescence | B-score of Tl+ flux slope (higher = more flux/activation; lower = inhibition) at 10 µM | actives 2.2% (n = 190,000) | AID 1456;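 active = thallium flux slope and its plate-corrected score both differing from the plate sample mean at a set confidence after two filtering rounds, in either direction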;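 also: slope of fluorescence scaled to starting intensity during 10 to 20 s after thallium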
ROMK mod: modulates human ROMK potassium channel activity. actives 2% (n = 130,000). AID 1918. Tet-inducible ROMK, thallium flux fluorescence; actives lie on both sides. B-score at 10 µM;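 active = signal ratio slope over the read window, or its plate-corrected B-score, at least 3 SD from the plate mean, either direction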;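 also: B-score of the F/F0 ratio slope over 7 to 12 s after thallium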
Target sequence (P48048 whole entry, looked up): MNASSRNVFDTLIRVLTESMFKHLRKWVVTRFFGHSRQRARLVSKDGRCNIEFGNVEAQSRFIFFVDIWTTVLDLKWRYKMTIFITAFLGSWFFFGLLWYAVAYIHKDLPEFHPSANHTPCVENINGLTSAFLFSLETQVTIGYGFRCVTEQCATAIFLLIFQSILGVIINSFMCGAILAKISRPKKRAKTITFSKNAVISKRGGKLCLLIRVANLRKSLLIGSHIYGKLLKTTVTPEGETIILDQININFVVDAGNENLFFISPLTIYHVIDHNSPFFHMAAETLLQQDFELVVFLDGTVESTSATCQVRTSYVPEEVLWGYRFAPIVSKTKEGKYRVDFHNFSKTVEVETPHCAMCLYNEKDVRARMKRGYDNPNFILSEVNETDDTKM
Calpain2 inh: calpain II (pig) inhibition | purified calpain II, fluorogenic peptide substrate, 30 min | inhibition, % at 16 µM | actives 0.37% (n = 220,000) | AID 1236;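 active = inhibition above about 50%, limit read from the data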
Numbers without * were called inactive; i = inactive; · = no result shown.

SMILES	Lmaj promast	WT yeast gro inh	KCC2 mod	ROMK mod	Calpain2 inh
COC(=O)C1=C(C)N(c2ccc(C)c(C)c2)/C(=C/c2cccs2)C1=O	82.5*	5.7	·	-0.0668	-7.7
CC1CN(C(=O)COC(=O)c2ccc(Cl)nc2)CC(C)O1 (stereo not given)	-0.8	-14.4	0.999	1.24	-15.8
CCOC(=O)c1ccc(NC(=O)CSc2nc3ncccc3[nH]2)cc1	62.5*	-13.5	0.157	-1.22	8.0
Cc1cc(N2CCOCC2)nc2ccc(NC(=O)CCC(=O)N3CCCC(C)C3)cc12 (stereo not given)	4.2	20.0	-0.997	·	i
CCc1cc(-c2n[nH]c(=S)n2-c2ccccc2C)cs1	-3.8	60.2*	1.68	-0.341	-53.9
COc1ccc(/C=N/N2CCN(C3c4ccccc4-c4ccccc43)CC2)cc1O	66.8*	7.1	0.346	·	0.0
CSc1cccc(CN2CCN(CCc3ccccc3)C(CCO)C2)c1 (stereo not given)	87.6*	-1.3	-0.586	-1.06	-16.2
NC(=O)C1CCN(C2CC(=O)N(c3cccc(F)c3)C2=O)CC1 (stereo not given)	3.8	5.7	0.195	·	-15.8
CCOC(=O)C1C(=O)OC(C)(C)C1C(C)C(=O)c1ccccc1 (stereo not given)	-2.3	-12.4	-2.73	1.05	18.5
CCCCCCCCn1c(N2CCN(c3cccc(Cl)c3)CC2)nc2c1c(=O)[nH]c(=O)n2C	31.9	-12.1	-0.268	0.00294	-5.6
COCCOC(=O)/C(C#N)=C/c1cn(Cc2ccccc2)nc1-c1cccnc1	1.6	9.7	-0.696	1.19	-0.5
Cc1ccc(SCc2cc(=O)[nH]c(/N=C(\N)Nc3cccc4ccccc34)n2)cc1	15.2	2.0	0.42	·	-10.0
CNC(=O)c1ccc(OCc2ccccc2)c(OC)c1	-1.2	-13.5	0.244	0.44	-4.8
COc1ccccc1-n1c(=S)[nH]c2c(sc(=S)n2-c2ccccc2C)c1=O	-6.8	-19.3	-0.143	-0.0449	13.8
Cc1cnc(C(=O)OCC(=O)N2c3ccccc3NC(=O)C2(C)C)cn1	7.5	-28.5	-0.742	-0.118	-0.4
Cc1cccc(C(=O)NC(=S)Nc2ccc(S(=O)(=O)N3CCN(C)CC3)cc2)c1	38.1	17.0	0.715	·	-2.8
OCC1(Cc2ccccc2)CCCN(Cc2ccc(-c3ccco3)cc2)C1 (stereo not given)	80.2*	37.5	0.692	0.143	-8.1
Cc1ccc(NC(=O)c2nc[nH]c2C(=O)Nc2ccc(C)cc2)cc1	-5.5	13.2	-0.932	·	-49.4
Cc1ccc(CNCc2cccnc2)s1	66.1*	-23.4	-0.017	0.922	-14.4
Cc1ccsc1C(=O)N1CCCC(CCC(=O)NCc2ccc(F)c(F)c2)C1 (stereo not given)	-3.2	4.2	0.0419	-0.344	-31.2
CC(Oc1ccc2oc3ccccc3c2c1)C(=O)NC12CC3CC(CC(C3)C1)C2 (stereo not given)	11.2	66.6*	0.283	-0.168	19.5
CN1CCN(C(c2cccc(Cl)c2)c2ccccc2Cl)CC1 (stereo not given)	97.6*	23.2	1.15	-1.59	4.8
COc1ccc2nc(/C=N/NC(=O)CCCCCNC(=O)OC(C)(C)C)ccc2c1	·	·	0.953	·	-173.2
Cn1c(N=Nc2ccc(N3CCOCC3)cc2)[n+](C)c2ccccc21	100.4*	71.4	0.284	0.56	-21.8
COc1ccccc1-n1c(SCC(=O)NC2CCCCC2)nc2c(c1=O)SCC2	-2.4	-18.1	·	·	-1.5
SMILES	Lmaj promast	WT yeast gro inh	KCC2 mod	ROMK mod	Calpain2 inh
CCN1C(=O)C(CC(=O)Nc2ccc(OC)cc2)N(CCCN2CCN(c3ccc(OC)cc3)CC2)C1=S (stereo not given)	72.2*	-6.0	0.309	-0.0684	-32.4
FC(F)(F)c1cccc(N2CCN(Cc3ccoc3)CC2)c1	92.8*	2.3	-0.16	·	-34.1
CCOC(=O)c1ccc(NC(=O)Nc2ccc(F)cc2)cc1	96.0*	14.3	·	-0.687	-4.2
Cc1ccc(Cl)cc1NC1=C/C(=N\S(=O)(=O)c2cccs2)c2ccccc2C1=O	100.4*	96.3*	-1.16	-1.64	-68.3
COc1ccc(CCNC(=O)C/C(C)=N/NC(=O)C(c2ccccc2)c2ccccc2)cc1OC	·	·	-1.7	·	-11.3
CC(C)Oc1cccc(C(=O)C2CCCN(Cc3cnn(C(C)C)c3)C2)c1 (stereo not given)	85.3*	0.2	-1.45	-0.539	-1.2
CNc1nc(N)c(C(=O)C23CC4CC(CC(C4)C2)C3)s1	100.3*	-12.8	-0.234	-0.0343	4.1
Cc1cccc(NC(=S)NC2CCN(Cc3ccccc3)CC2)c1C	89.2*	7.4	-2.02	·	13.9
S=C1NC[C@H](CC2CCCCC2)N1CC1CCCCC1	33.1	68.2	-0.0239	·	24.2
O=C(/C=C/c1ccc(Cl)cc1)Nc1ccc(CN2CCOCC2)cc1	82.4*	26.8	-1.24	·	19.6
Clc1ccccc1CNCc1ccncc1	-2.0	-7.6	0.0718	-0.393	15.4
O=C(/C=C/c1ccccc1Cl)N(Cc1ccc(Cl)cc1)C1CCS(=O)(=O)C1 (stereo not given)	79.4*	52.7	-1.16	-0.638	2.9
COc1ccc(NCC(=O)Nc2ccc(Br)cc2F)c(OC)c1	·	·	-0.125	·	-12.9
Cn1c(CCC(=O)OCC(=O)NCc2ccc3c(c2)OCO3)nc(=O)c2ccccc21	-11.2	-4.2	0.787	0.538	11.8
CCCNS(=O)(=O)c1ccc(OCC(=O)Nc2ccc3c(c2)OCO3)cc1	0.2	-12.5	·	0.613	7.2
c1ccc(COc2ccc(CNCc3cccnc3)cc2)cc1	99.0*	44.3	-0.102	0.295	21.9
CCCCc1cc2c(cc1NC(=O)CN1CCCCC1)OCCO2	·	·	-2.95	·	7.6
CCOC(=O)N1CCC(NC(=O)c2cccs2)CC1	·	·	0.592	0.76	-14.9
COC(=O)c1cn(C(=O)OC)c2ccccc12	19.4	66.3*	·	-0.119	19.9
O=C1c2ccccc2C2=Nc3ccccc3SC(c3ccc(Cl)cc3)C12 (stereo not given)	98.7*	82.7*	-0.0819	-0.275	-15.9
COc1ccc(Cl)cc1N(CC(=O)N/N=C/c1ccc(OC(C)C)cc1)S(=O)(=O)c1ccc(C)c([N+](=O)[O-])c1	98.1*	-18.9	0.696	-0.375	-22.9
CCOC(=O)CC1C(=O)NCCN1c1nc2ccc(C)cn2c(=O)c1/C=C1\SC(=S)N(C(C)CC)C1=O (stereo not given)	·	·	i	·	-13.8
COc1ccc(Cl)cc1/C=C(\C#N)C(N)=O	20.2	0.3	-0.0168	·	-45.8
C=CCn1c(SCC(=O)Nc2ccc(-c3nc4ccc(C)cc4s3)cc2)nnc1-c1ccncc1	50.0*	-21.2	1.71	0.213	-462.9
CC1(C)Cc2c(sc3nc(-c4ccccc4)oc(=O)c23)CO1	-0.9	-2.3	0.412	0.156	-17.1
COC(=O)c1ccccc1Sc1ncnc2onc(C)c12	56.8*	26.6	·	-2.15	-7.5
Cc1cc(C(=O)Nc2ccc(S(=O)(=O)N3CCCC3)cc2)cs1	72.8*	-8.0	0.355	·	6.5
O=C(NCc1ccc2c(c1)OCO2)c1ccccc1	-0.6	-2.9	0.661	·	1.9

Screening results as filed in PubChem.
